# Active and inactive are the calls of the source.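 Rule for the calls, unless noted: active = fluorescence slope after compound addition differing from the mean of all screened samples at 99.7% confidence, in either direction; inactive = the rest.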
# Experiments:
# [1] = inhibitors of TNFa-induced NFkB p65 translocation, primary screen, imaging, HUVEC, MLSMR starter and 10KST1 sets (AID 438;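 active = inhibition above 20% together with a positive visual image hit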;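 note: compound added about 3h40 before a 20 min TNFalpha stimulation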;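 for inhibition: signal is the nuclear over cytoplasmic p65 intensity ratio per well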); details: HUVEC TNFa-induced p65 nuclear translocation; cell count: measured here: nuclei count (cytotoxicity indicator), at 2.08 µM; inhibition: at 2 µM, stronger effect = higher value, 0% TNFa-plus-vehicle, 100% no-TNFa wells
# [2] = reduction of polyQ htt aggregates in cells – imaging, exon1htt(103Q)mCFP cells, high-content imaging, primary screen (AID 483;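 active = visual image review flags a hit and inhibition of aggregation exceeds 20%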;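 note: compound exposure lasted 3 days before fixation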;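 for nuclei count: percent of the per-plate median nuclei count of sample wells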); details: exon1htt(103Q)mCFP cell line, aggregate imaging, at 2 µM; inhibition of aggregation: stronger effect = higher value; nuclei count: measured here: cell count, toxicity
# [3] = endothelial E-selectin expression blockers – imaging, HUVEC, immunofluorescence, MLSMR starter and 10KST1 sets, primary screen (AID 487;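 active = visually confirmed hit in the image check and inhibition above 20%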;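 for inhibition: signal is fraction of cell area covered by stained E-selectin grains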;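 for nuclei count: 100% = median nuclei count of all wells on the same plate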); details: HUVEC TNFalpha-induced E-selectin immunofluorescence imaging, at 2 µM; inhibition: stronger effect = higher value; nuclei count: measured here: cell number, toxicity
# [4] = molecular target: Voltage-gated potassium channel subunit beta-2 (Rattus norvegicus) (UniProt P62483); assay: inhibitors of rat Kvbeta2 reductase activity – biochemical, NADPH fluorescence, primary screen (AID 622;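 active = fluorescence slope higher than the sample average by over 3 SD, cut at about -0.22 in these data, passing the limit was not always enough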;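 note: slope of raw intensity against log time taken from 70 to 1610 s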); details: recombinant KvBeta, 4-cyanobenzaldehyde reduction, at 10 µM, stronger effect = higher value
# Sequence of Voltage-gated potassium channel subunit beta-2 (Rattus norvegicus) (P62483 whole entry, looked up): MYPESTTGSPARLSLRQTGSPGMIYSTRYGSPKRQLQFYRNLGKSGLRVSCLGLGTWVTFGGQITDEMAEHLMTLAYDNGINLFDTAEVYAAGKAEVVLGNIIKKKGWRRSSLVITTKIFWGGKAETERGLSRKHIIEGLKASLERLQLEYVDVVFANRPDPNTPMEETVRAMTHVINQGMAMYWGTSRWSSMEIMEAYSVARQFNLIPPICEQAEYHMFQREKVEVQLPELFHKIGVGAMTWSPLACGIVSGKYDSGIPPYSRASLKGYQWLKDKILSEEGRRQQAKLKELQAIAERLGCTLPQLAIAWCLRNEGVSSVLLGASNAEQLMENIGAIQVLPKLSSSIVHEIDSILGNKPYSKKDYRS
# [5] = molecular target: Voltage-gated potassium channel subunit beta-2 (Rattus norvegicus) (UniProt P62483); assay: enhancers of rat Kvbeta2 NADPH turnover – biochemical, NADPH fluorescence, primary screen (AID 623;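 active = NADPH fluorescence slope more negative than the mean of all samples by about 3 SD, 99.7% confidence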;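 note: fluorescence intensity change per second fitted from 20 to 320 s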); details: Recombinant KvBeta, NADPH fluorescence decrease slope, 10 min; at 10 µM; stronger effect = lower value
# [6] = molecular target: Alpha-2C adrenergic receptor (Homo sapiens) (UniProt P18825); assay: compounds altering alpha2C-coupled GIRK flux – cell-based, HEK293 alpha2C/GIRK1/2, thallium flux, primary screen (AID 624); details: thallium flux BTC fluorescence, at 10 µM, actives lie on both sides;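 note: slope of fluorescence ratio to pre-addition baseline per second over 15 to 24 s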
# Sequence of Alpha-2C adrenergic receptor (Homo sapiens) (P18825 whole entry, looked up): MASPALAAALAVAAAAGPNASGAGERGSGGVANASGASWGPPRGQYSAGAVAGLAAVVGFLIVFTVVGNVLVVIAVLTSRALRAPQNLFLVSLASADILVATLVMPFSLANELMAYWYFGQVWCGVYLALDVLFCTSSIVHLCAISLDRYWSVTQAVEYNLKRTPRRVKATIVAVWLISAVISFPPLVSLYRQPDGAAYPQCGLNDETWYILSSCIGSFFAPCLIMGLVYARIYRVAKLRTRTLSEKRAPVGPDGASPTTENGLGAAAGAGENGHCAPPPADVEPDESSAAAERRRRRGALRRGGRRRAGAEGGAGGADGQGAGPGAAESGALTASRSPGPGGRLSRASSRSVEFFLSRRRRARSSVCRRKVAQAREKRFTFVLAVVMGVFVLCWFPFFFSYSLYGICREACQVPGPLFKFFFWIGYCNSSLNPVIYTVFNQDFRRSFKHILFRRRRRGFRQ
# [7] = blockers of RIG-like receptor reporter activation – cell-based, Sendai virus stimulus, luciferase, 10K MLSCN set, TLR/RLR signaling modifier project, primary screen (AID 602276;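 active = inhibition at or above 50% at 10 µM; inactive = inhibition below 50%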;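 note: firefly luciferase from ISG56 promoter only with Renilla not read in this screen; 0% = Sendai virus plus DMSO and 100% = medium plus DMSO without virus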); details: HEK293 RL24 IRF3 luciferase reporter, at 10 µM, stronger effect = higher value
# [8] = TLR3 IRF3 reporter activation blockers – cell-based, poly I:C stimulus, luciferase, 10K MLSCN set, primary screen (AID 602277;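 active = inhibition of the reporter signal at or above 50%; inactive = inhibition below 50%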); details: HEK293-TLR3 RL24 IRF3 luciferase reporter, at 10 µM, stronger effect = higher value
smiles,measurement,setting,value
COc1ccc(NC(=O)CSc2nc3c(c(=O)n2-c2ccc(F)cc2)SCC3)cc1,cell count,[1],596
same,inhibition,[1],-5.8% (inactive)
same,inhibition of aggregation,[2],20% (inactive)
same,nuclei count,[2],53.8%
same,inhibition,[3],-11.9% (inactive)
same,nuclei count,[3],91.5%
same,fluorescence slope,[4],-0.541 (inactive)
same,NADPH fluorescence slope,[5],-1.7e-05 (inactive)
same,slope,[6],0.00814 (inactive)
same,inhibition,[7],17.1% (inactive)
same,inhibition,[8],26.3% (inactive)
Cc1cc(C(=O)NCc2cccnc2)no1,cell count,[1],337
same,inhibition,[1],4.2% (inactive)
same,inhibition of aggregation,[2],6.9% (inactive)
same,nuclei count,[2],105%
same,inhibition,[3],7.8% (inactive)
same,nuclei count,[3],102%
same,fluorescence slope,[4],-0.5 (inactive)
same,NADPH fluorescence slope,[5],-8.2e-06 (inactive)
same,slope,[6],0.00709 (inactive)
same,inhibition,[7],11.1% (inactive)
same,inhibition,[8],14.3% (inactive)
O=C1Nc2ccccc2OC1CC(=O)N1CCCC1 (centres undefined),cell count,[1],491
same,inhibition,[1],-6.6% (inactive)
same,inhibition of aggregation,[2],44.6% (active)
same,nuclei count,[2],80.1%
same,inhibition,[3],-105% (inactive)
same,nuclei count,[3],115%
same,fluorescence slope,[4],-0.522 (inactive)
same,NADPH fluorescence slope,[5],-1.3e-05 (inactive)
same,slope,[6],0.00582 (inactive)
same,inhibition,[7],6.75% (inactive)
same,inhibition,[8],28.5% (inactive)
CCc1nnc(NC(=O)CSc2nnc3scc(-c4ccc(C)cc4)n23)s1,cell count,[1],684
same,inhibition,[1],-32.6% (inactive)
same,inhibition of aggregation,[2],9.1% (inactive)
same,nuclei count,[2],96.5%
same,inhibition,[3],-5.3% (inactive)
same,nuclei count,[3],104%
same,fluorescence slope,[4],-0.504 (inactive)
same,NADPH fluorescence slope,[5],-0.000345 (inactive)
same,slope,[6],0.00638 (inactive)
same,inhibition,[7],14.5% (inactive)
same,inhibition,[8],14.2% (inactive)
O=C1c2ccccc2C(Nc2ccc(F)c(Cl)c2)N1Cc1ccco1 (centres undefined),cell count,[1],778
same,inhibition,[1],-11.6% (inactive)
same,inhibition of aggregation,[2],-4.9% (inactive)
same,nuclei count,[2],110%
same,inhibition,[3],-37.8% (inactive)
same,nuclei count,[3],105%
same,fluorescence slope,[4],-0.442 (inactive)
same,NADPH fluorescence slope,[5],-5.5e-05 (inactive)
same,slope,[6],0.0049 (inactive)
same,inhibition,[7],5.4% (inactive)
same,inhibition,[8],26.8% (inactive)
O=C(O)c1ccc2c(c1)C(=O)N(c1ccc(Cl)cn1)C2=O,cell count,[1],675
same,inhibition,[1],-4.5% (inactive)
same,inhibition of aggregation,[2],14.8% (inactive)
same,nuclei count,[2],84.8%
same,inhibition,[3],-72% (inactive)
same,nuclei count,[3],131%
same,fluorescence slope,[4],-0.55 (inactive)
same,NADPH fluorescence slope,[5],-2.8e-05 (inactive)
same,slope,[6],0.00724 (inactive)
same,inhibition,[7],10.9% (inactive)
same,inhibition,[8],29.8% (inactive)
COc1ccc(OCC(=O)N2CC3(C)CC2CC(C)(C)C3)cc1 (centres undefined),cell count,[1],403
same,inhibition,[1],-0.6% (inactive)
same,inhibition of aggregation,[2],-6.4% (inactive)
same,nuclei count,[2],122%
same,inhibition,[3],-55.8% (inactive)
same,nuclei count,[3],97.4%
same,fluorescence slope,[4],-0.495 (inactive)
same,NADPH fluorescence slope,[5],-6.6e-06 (inactive)
same,slope,[6],0.004 (inactive)
same,inhibition,[7],20% (inactive)
same,inhibition,[8],26.7% (inactive)
COc1ccc(NC(=O)CN2CCN(CC(=O)Nc3cc(OC)cc(OC)c3)CC2)cc1,cell count,[1],306
same,inhibition,[1],-3.6% (inactive)
same,inhibition of aggregation,[2],8% (inactive)
same,nuclei count,[2],89.1%
same,inhibition,[3],4.7% (inactive)
same,nuclei count,[3],84.6%
same,fluorescence slope,[4],-0.442 (inactive)
same,NADPH fluorescence slope,[5],-0.000127 (inactive)
same,slope,[6],0.00643 (inactive)
same,inhibition,[7],13.3% (inactive)
same,inhibition,[8],32.4% (inactive)
O=C1NC2(Nc3ccccc31)C(=O)Nc1ccccc12 (centres undefined),cell count,[1],361
same,inhibition,[1],-4.3% (inactive)
same,inhibition of aggregation,[2],6.1% (inactive)
same,nuclei count,[2],102%
same,inhibition,[3],-129% (inactive)
same,nuclei count,[3],106%
same,fluorescence slope,[4],-0.355 (inactive)
same,NADPH fluorescence slope,[5],-4.5e-06 (inactive)
same,slope,[6],0.00484 (inactive)
same,inhibition,[7],13.7% (inactive)
same,inhibition,[8],37.4% (inactive)
Cc1cccc(NC(=O)CC(C)(C)C)c1,cell count,[1],349
same,inhibition,[1],-6.6% (inactive)
same,inhibition of aggregation,[2],12% (inactive)
same,nuclei count,[2],95.6%
same,inhibition,[3],-1.1% (inactive)
same,nuclei count,[3],99.8%
same,fluorescence slope,[4],-0.369 (inactive)
same,NADPH fluorescence slope,[5],2.2e-05 (inactive)
same,slope,[6],0.00657 (inactive)
same,inhibition,[7],10.5% (inactive)
same,inhibition,[8],6.01% (inactive)
COc1ccc(NC(=O)c2cc(C)on2)cc1OC,cell count,[1],377
same,inhibition,[1],3.7% (inactive)
same,inhibition of aggregation,[2],-26.4% (inactive)
same,nuclei count,[2],111%
same,inhibition,[3],22.1% (inactive)
same,nuclei count,[3],106%
same,fluorescence slope,[4],-0.624 (inactive)
same,NADPH fluorescence slope,[5],-3.2e-06 (inactive)
same,slope,[6],0.00386 (inactive)
same,inhibition,[7],6.93% (inactive)
same,inhibition,[8],-8.62% (inactive)
CCOC(=O)c1ccc2ncc(C(=O)OCC)c(NCCN(C)C)c2c1,cell count,[1],770
same,inhibition,[1],-3.3% (inactive)
same,inhibition of aggregation,[2],-5.5% (inactive)
same,nuclei count,[2],94%
same,inhibition,[3],-63.4% (inactive)
same,nuclei count,[3],113%
same,fluorescence slope,[4],-0.545 (inactive)
same,NADPH fluorescence slope,[5],-3.1e-05 (inactive)
same,slope,[6],0.00656 (inactive)
same,inhibition,[7],10% (inactive)
same,inhibition,[8],44% (inactive)
c1cnc2c(SCc3ccc(-c4nnco4)cc3)cccc2c1,cell count,[1],431
same,inhibition,[1],11.7% (inactive)
same,inhibition of aggregation,[2],-3.7% (inactive)
same,nuclei count,[2],100%
same,inhibition,[3],-23.1% (inactive)
same,nuclei count,[3],107%
same,fluorescence slope,[4],-0.586 (inactive)
same,NADPH fluorescence slope,[5],-4.6e-06 (inactive)
same,slope,[6],0.00482 (inactive)
same,inhibition,[7],-53.9% (inactive)
same,inhibition,[8],-92.3% (inactive)
CCn1c(=O)c2cc(S(=O)(=O)NCc3ccccc3)ccc2n(CC)c1=O,cell count,[1],404
same,inhibition,[1],-2.3% (inactive)
same,inhibition of aggregation,[2],-3.8% (inactive)
same,nuclei count,[2],104%
same,inhibition,[3],0.2% (inactive)
same,nuclei count,[3],126%
same,fluorescence slope,[4],-0.573 (inactive)
same,NADPH fluorescence slope,[5],1.7e-05 (inactive)
same,slope,[6],0.00625 (inactive)
same,inhibition,[7],11.6% (inactive)
same,inhibition,[8],3.23% (inactive)

# Reference: PubChem BioAssay
